Compounds with a hit are over-represented: about 2% of the library has one in this group of screens.
HTT cytoprotect: qHTS Multiplex Assay to Identify Dual Action Probes in a Cell Model of Huntington: Cytoprotection (ATP); PC12 HTT-Q103 induced, cytoprotection, ATP luminescence, 40 h; Potency, µM (doses to about 56.4 µM), inactives show cytoprotection (ATP increase), most hits filed as activators; actives 0.14% (n = 230,000); also: potency is read from the fitted curve at half-maximal effect; % of control where 0% means no effect; nearly all actives have a fitted effect of over 45% in size
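Huntington model: PC12 line, ecdysone-inducible HTTQ103 exon1–GFP, tebufenozide 100 nM. Test articles in a dose series. Endpoint luminescence from cellular ATP.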
Coupling enz: qHTS Assay for Inhibitors of Fructose-1,6-bisphosphate Aldolase from Giardia Lamblia: Coupling assay counterscreen | coupling enzyme system counterscreen, AmpLite Red fluorescence | activity change, negative = inhibition, % at 58.2 µM, hits read low | actives 0.67% (n = 290,000) | AID 2472, 2010; in the data active = activity change below about -30%; also: % is scaled to controls: 0 for no effect and ±100 for the full control effect
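Compounds tested against the coupling enzymes alone at 57.5 uM final; readout was AmpLite Red fluorescence (525/598 nm) after 20 min at RT.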
HTT aggregate: qHTS Multiplex Assay to Identify Dual Action Probes in a Cell Model of Huntington: Aggregate Formation (GFP). actives 1.1% (n = 220,000). PC12 HttQ103-GFP aggregates, Acumen cytometry, 40 h. Potency, µM (titrated, usually from 46.1 µM), for inactives: at the highest dose activity change, negative = inhibition, usual class: inhibitors; also: potency is read from the fitted curve at half-maximal effect; % is scaled to controls: 0 for no effect and ±100 for the full control effect; nearly all actives have a fitted effect of over 60% in size
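PC12 cells stably carrying ecdysone-inducible HTT exon 1 Q103–GFP were induced with tebufenozide (100 nM final) and treated with library compounds in titration. GFP aggregates in lysates were counted by laser scanning cytometry.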
TRb-SRC2 inh: qHTS for Inhibitors of the Interaction of Thyroid Hormone Receptor and Steroid Receptor Coregulator 2; actives 0.065% (n = 280,000); Potency, µM (titrated, usually from 106 µM), for the others: top-dose activity change, negative = inhibition, actives largely listed as inhibitors; AID 1469, 2008; TRbeta-SRC2 peptide binding, fluorescence polarization; receptor liganded with 1 µM T3; Thyroid hormone receptor beta (Homo sapiens), P10828;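 also: potency is read from the fitted curve at half-maximal effect; plate controls were bound peptide for no effect and peptide without receptor for full effect; nearly all actives have a fitted effect of over 50% in size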
Target sequence (P10828 whole entry, looked up): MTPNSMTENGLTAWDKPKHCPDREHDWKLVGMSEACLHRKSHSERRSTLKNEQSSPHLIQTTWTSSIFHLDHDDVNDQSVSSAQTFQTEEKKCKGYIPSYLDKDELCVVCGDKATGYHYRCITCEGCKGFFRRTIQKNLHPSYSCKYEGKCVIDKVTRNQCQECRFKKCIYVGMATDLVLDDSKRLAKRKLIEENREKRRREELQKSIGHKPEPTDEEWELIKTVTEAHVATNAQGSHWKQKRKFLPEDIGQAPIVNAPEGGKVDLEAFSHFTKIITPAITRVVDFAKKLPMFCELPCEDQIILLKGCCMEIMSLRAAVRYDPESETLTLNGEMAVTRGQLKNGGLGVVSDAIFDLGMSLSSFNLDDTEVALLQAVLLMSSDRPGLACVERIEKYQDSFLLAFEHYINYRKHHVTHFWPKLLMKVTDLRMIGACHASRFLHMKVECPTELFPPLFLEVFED
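Each compound concentration gave % activity, normalized to unbound and bound Texas Red SRC2 controls, from polarization read after 5 hr ambient incubation with T3-loaded human TRb LBD.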
KDM4E inh: qHTS Assay for Inhibitors of Human Jumonji Domain Containing 2E (JMJD2E); Lysine-specific demethylase 4E (Homo sapiens), B2RXH2; actives 1.6% (n = 230,000); Potency, µM (doses to about 57.1 µM), inactives show top-dose activity change, negative = inhibition, usual class: inhibitors; JMJD2E catalytic domain, FDH-coupled NADH fluorescence (FDH is formaldehyde dehydrogenase); AID 2147, 2009; active = well fitted inhibition curve with a large enough effect, not every such curve was filed as active; inconclusive = small, poorly fitted or top-dose-only effect, or another doubt; inactive = no such curve, though single readings can be large or run the other way;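 also: potency is read from the fitted curve at half-maximal effect; 0% = wells with enzyme and -100% = buffer wells without enzyme; nearly all actives have a fitted effect of over 50% in size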
Target sequence (B2RXH2 1-337 limits assumed): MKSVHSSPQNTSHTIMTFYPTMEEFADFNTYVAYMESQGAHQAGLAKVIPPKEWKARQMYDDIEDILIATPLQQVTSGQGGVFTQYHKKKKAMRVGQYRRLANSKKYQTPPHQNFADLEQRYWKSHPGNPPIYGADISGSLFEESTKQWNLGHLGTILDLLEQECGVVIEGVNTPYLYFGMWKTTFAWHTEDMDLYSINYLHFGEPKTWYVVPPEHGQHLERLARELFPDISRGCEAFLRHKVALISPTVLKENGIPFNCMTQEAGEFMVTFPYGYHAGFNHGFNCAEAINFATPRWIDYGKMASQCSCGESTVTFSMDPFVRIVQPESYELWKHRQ
TexasRed fluor: Total Fluorescence Counterscreen for Inhibitors of the Interaction of Thyroid Hormone Receptor and Steroid Receptor Coregulator 2; TRb/SRC2 Texas Red total fluorescence interference; Potency, µM (highest dose often 106 µM), without a hit: at the top dose fluorescence change, negative = quenching; actives 0.29% (n = 280,000); AID 1479, 2009; active = well fitted curve in either direction with a large enough effect; inconclusive = small, poorly fitted or top-dose-only effect; also: potency is read from the fitted curve at half-maximal effect; % is scaled to controls: 0 for no effect and ±100 for the full control effect
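Human TRb ligand-binding domain at 0.6 uM with 20 nM Texas Red SRC2 peptide in Tris buffer containing 1 uM T3 and 5% DMSO, incubated with compound 5 h at ambient temperature. Total fluorescence (555/632 nm) calculated as parallel + 2 × perpendicular.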
Starred values were filed as active, the others as inactive; ? = inconclusive; nt = not tested or not shown; ! = not confirmed by another sample; [ ] = remark or other dose. Unless noted, calls follow the shape of the dose curve; as a rule, active = well fitted curve in the direction sought with a large enough effect; inconclusive = small, poorly fitted or top-dose-only effect, or another doubt; inactive = no such curve, though single readings can be large; an effect the other way counts as inactive or inconclusive.

SMILES	HTT cytoprotect	Coupling enz	HTT aggregate	TRb-SRC2 inh	KDM4E inh	TexasRed fluor
CCC[CH2][Sn]1([CH2]CCC)[O]C(=O)C=CC(=O)[O]1	nt	nt	nt	-7.8%[201 µM]	nt	-4.2%[201 µM]
O=S1(=O)N(CCN2CC=C(c3c[nH]c4cc(F)ccc34)CC2)c2cccc3c2N1CCC3	3.0%[1.9 µM]	nt	nt	2.7%	15.8µM*	?
CSc1nnc(C(C)(C)C)c(=O)n1N	nt	nt	nt	-0.6%[201 µM]	nt	-3.1%[201 µM]
CCN(CC)c1ccc(/C=C2\C(=O)NC(=O)N(Cc3ccco3)C2=O)cc1	0.7%[10 µM]	0.9	-10.7%	?	-10.0%	?
CCCCN1C(=O)/C(=C\c2ccco2)C(=O)N(CCc2ccccc2)C1=O	-11.7%	0.3	3.6%	?	-5.7%	28.2µM*[fluorescent]
CN(C)[C@H]1C(=O)C(C(N)=O)=C(O)[C@]2(O)C(=O)C3=C(O)c4c(O)cccc4[C@@](C)(O)[C@H]3C[C@@H]12	-1.0%[40.3 µM]	-10.0	-9.9%[20.6 µM]	3.7%[53 µM]	11.2µM*	0.1%[53 µM]
O=C(c1ccc(Cl)cc1)C1CCCN(Cc2cccc3cnccc23)C1 (stereo not drawn)	-25.4%	0.9	20µM*	-3.6%	8.1%	-4.3%
FC(F)C(F)(F)OCC(Cn1cncn1)c1ccc(Cl)cc1Cl (stereo not drawn)	nt	nt	nt	-1.5%[201 µM]	nt	-1.3%[201 µM]
COc1cc2c(cc1OC)-c1c(OC)c(OC)c(OC)c3ccnc(c13)C2=O	nt	-27.9	11.2µM*	2.0%	-6.9%	-1.9%
O=S(=O)(O)C(F)(F)C(F)(F)C(F)(F)C(F)(F)C(F)(F)C(F)(F)F	nt	nt	nt	-2.9%[201 µM]	nt	-3.4%[201 µM]
Cc1cccc(CN2CCN(Cc3ccc(Cl)cc3)CC2)c1	-14.0%	-11.6	0.4%[1.84 µM]	-4.5%	15.8µM*	-3.9%
CC1=Nc2ccccc2/C1=C/c1c(O)n(C)c(=O)[nH]c1=O	nt	0.4	nt	nt	nt	nt
C[N+]1(C)C2CCC1CC(OC(=O)C(CO)c1ccccc1)C2 (stereo not drawn)	-23.2%	0.6	-2.7%	4.6%	10µM*!	0.2%
c1cncc(CNC2CCCC2)c1	6.1%[10 µM]	1.2	-3.9%[9.22 µM]	11.0%[53 µM]	22.4µM*	-0.3%[53 µM]
Cc1ccccc1-n1c(O)c(/C=C2/C(c3ccccc3)=Nc3ccccc32)c(=O)[nH]c1=O	-37.5%[1.9 µM]	-0.6	-4.7%	?	2.0%	31.6µM*[quencher]
Clc1ccc(-c2cc(Cl)c(Cl)cc2Cl)cc1Cl	nt	nt	nt	0.9%[201 µM]	nt	-1.4%[201 µM]
Cc1ccccc1O	3.1%	nt	nt	3.5%[201 µM]	nt	-2.4%[201 µM]
Cc1cc(C)c(-n2c(O)c(/C=N/NC(=O)c3ccncc3)c(=O)[nH]c2=O)c(C)c1	19.7%[10 µM]	0.3	17.1%[9.22 µM]	-6.0%	14.1µM*	0.9%
CC[C@]1(O)CC(O[C@@H]2CC(N(C)C)C(O)C(C)O2)c2c(cc3c(c2O)C(=O)c2c(O)cccc2C3=O)C1C(=O)OC (stereo partly drawn)	-249.0%	-25.4	nt	-12.3%	-20.6%	6.0%
OCCCc1ccc(O)c(O)c1	10.8%[10 µM]	-7.4	5.6%[9.22 µM]	-2.8%	?	-2.6%
O=C=Nc1ccc(Cl)cc1	nt	nt	nt	-2.4%[201 µM]	nt	-6.1%[201 µM]
CCOc1nc(F)cc2nc(S(=O)(=O)Nc3c(Cl)cccc3Cl)nn12	nt	nt	nt	-4.4%[201 µM]	nt	9.1%[201 µM]
CCOP(=S)(OCC)SCCl	nt	nt	nt	-0.3%[201 µM]	nt	-1.7%[201 µM]
CCCN(CCC)CCc1ccc(O)c(O)c1	-26.4%	nt	nt	5.0%	20µM*	3.7%
CCCSC(=O)N(CCC)CCC	nt	nt	nt	4.0%[201 µM]	nt	5.1%[201 µM]
SMILES	HTT cytoprotect	Coupling enz	HTT aggregate	TRb-SRC2 inh	KDM4E inh	TexasRed fluor
COP(=O)(OC)Oc1nc(Cl)c(Cl)cc1Cl	nt	nt	nt	-9.7%[201 µM]	nt	0.8%[201 µM]
C=CCOC(=O)COc1cc(C)cc2oc(=O)c3c(c12)CCC3	9.0%	-0.1	6.4%	0.0%	?	-6.2%
CN1CCc2cc3c(c4c2C1Cc1ccccc1-4)OCO3 (stereo not drawn)	nt	-34.7*	nt	nt	nt	nt
CCc1ccc(-n2c(O)c(/C=N/NC(=O)c3ccncc3)c(=O)[nH]c2=O)cc1	1.4%[10 µM]	4.0	-17.8%	-9.3%	11.2µM*	-6.1%
COc1ccccc1OCC#CCN1CCOCC1	-24.1%	0.3	16.8%	6.1%	-3.0%	0.2%
Nc1ccc2ccc3cccc[n+]3c2c1	nt	-7.0	nt	nt	nt	nt
CCCCn1c(O)c(/C=N/NC(=O)c2ccncc2)c(=O)[nH]c1=O	19.1%[10 µM]	0.2	-13.2%[9.22 µM]	1.4%	8.91µM*	-3.5%
CC(C)(C)[C@@H](O)/C(=C\c1ccc(Cl)cc1Cl)n1cncn1	nt	nt	nt	-1.8%[201 µM]	nt	-1.2%[201 µM]
O=Cc1cn(Cc2ccccc2[N+](=O)[O-])c2ccccc12	nt	4.0	14.1µM*	3.4%	7.0%	-1.2%
Cc1cccc(CN2CCN(c3ccc(Cl)cc3)CC2)c1	-9.2%[10 µM]	4.5	21.0%	15.5%	22.4µM*	-1.5%
Cc1cccc(N2CCc3c2nc2ccccc2c3N)c1	-16.5%[10 µM]	-33.9*!	-21.3%	-8.3%	?	-1.2%
Cn1c(=O)c2c(nc(N/N=C/c3c(O)n(-c4ccccc4)c(=S)[nH]c3=O)n2C)n(C)c1=O	-14.9%[10 µM]	-4.2	-2.2%	-8.4%	25.1µM*	-3.3%
Cc1cc(OCC(=O)OC(C)(C)C)c2c3c(c(=O)oc2c1)CCC3	1.7%	0.3	1.7%	-0.6%	4.47µM*	-5.8%
CC(C)c1ccc(-n2c(O)c(/C=N/NC(=O)c3ccccc3O)c(=O)[nH]c2=S)cc1	14.1%[10 µM]	6.7	15.9%[9.22 µM]	7.2%	?	-14.8%
Cc1c2ccncc2c(C)c2c1[nH]c1ccccc12	-81.9%[40.3 µM]	-30.3*!	-10.5%	4.0%	12.6µM*	-2.9%
Cc1ccccc1C(=O)Nc1cccc(OC(C)C)c1	nt	nt	nt	-4.7%[201 µM]	nt	-2.7%[201 µM]
CC[C@@]1(O)CC(O)c2c(cc3c(c2O)C(=O)c2c(O)ccc(O)c2C3=O)C1C(=O)OC (stereo partly drawn)	-269.6%	-15.6	nt	-10.0%	12.6µM*	?
CC(C)N1CC=C(c2c[nH]c3ccccc23)CC1	-43.0%	-2.5	?	-12.1%	?	2.2%
